# High-throughput results deposited in PubChem by National Center for Advancing Translational Sciences (NCATS).
# ALOX12 inhib: 12-hLO (ALOX12) enzyme inhibition; P18054; purified 12-hLO, xylenol orange hydroperoxide absorbance; Potency, µM (highest dose often 57.1 µM), most hits filed as inhibitors; 0.12% of 150,000 active; note: nearly all actives have a fitted effect of over 55% in size
#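 Hydroperoxide formation by human 12-lipoxygenase from 40 uM arachidonic acid was followed colorimetrically via ferric-xylenol orange complex, using the 573/405 nm absorbance ratio. Enzyme concentration was 150 nM, with 30 min reaction at room temperature.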
# HPGD inh: blocks human HPGD enzyme activity; purified HPGD, NADH fluorescence kinetic, PGE2 substrate; Potency, µM, most hits filed as inhibitors; 4.3% of 150,000 active; AID 894; active = well fitted inhibition curve with a large enough effect, not every such curve was filed as active; inconclusive = small, poorly fitted or top-dose-only effect, or another doubt; inactive = no such curve, though single readings can be large or run the other way
# Target sequence (P15428 whole entry, looked up): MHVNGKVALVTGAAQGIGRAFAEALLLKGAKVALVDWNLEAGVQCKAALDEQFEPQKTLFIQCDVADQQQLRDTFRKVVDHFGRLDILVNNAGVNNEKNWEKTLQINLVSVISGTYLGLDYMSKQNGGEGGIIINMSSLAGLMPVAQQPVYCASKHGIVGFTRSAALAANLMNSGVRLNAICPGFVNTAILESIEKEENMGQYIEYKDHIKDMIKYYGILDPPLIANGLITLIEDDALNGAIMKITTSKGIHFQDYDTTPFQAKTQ
#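 NADH formation kinetics: reaction with 30 uM PGE2 and 1 mM NAD+ (final), 20 nM enzyme, Tris-HCl pH 8 with Tween 20, after 15 min compound preincubation at room temperature. Fluorescence change, last versus first of five reads.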
# p53ts 39C tox: cytotoxicity in p53ts cells at nonpermissive temperature; H1299-p53A138V viability at 39C, ATP luminescence, 24 h; AID 902; Potency, µM (top dose mostly 46.1 µM), most hits filed as cytotoxic; 1.5% of 130,000 active; note: nearly all actives have a fitted effect of over 55% in size
# p53ts 32C tox: p53ts cell cytotoxicity, permissive temperature; 0.93% of 130,000 active; H1299-p53A138V at 32C, ATP luminescence viability, 24 h; Potency, µM (doses to about 46.1 µM), hits mostly cytotoxic; AID 924; note: nearly all actives have a fitted effect of over 55% in size
#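 Cells: H1299 p53ts (A138V), 600/well, pre-incubated 16–30 h at 37C. Cpd up to 46 uM, 24 h, 32C. Readout: ATPlite luminescence, 20 min RT. Normalization: DMSO vs tamoxifen 100 uM. AC50 by Hill equation.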
# Hits are given with their value; n = inactive; u = inconclusive; x = not tested or not shown; [ ] = dose if it differs, or a comment. The list is not random: actives were taken first. Their share in the collection is about 4.4%. Unless noted, calls come from the whole dose curve; as a rule, active = well fitted curve in the direction sought with a large enough effect; inconclusive = small, poorly fitted or top-dose-only effect, or another doubt; inactive = no such curve, though single readings can be large; an effect the other way counts as inactive or inconclusive.
SMILES,ALOX12 inhib,HPGD inh,p53ts 39C tox,p53ts 32C tox
Cc1cccc(NC(=O)C2CC(=O)n3cnnc3S2)c1 (stereo unspecified),n,10µM,x,x
CCc1nn2cc(C(=O)c3cc(Cl)ccc3O)cnc2c1-c1ccc(F)cc1,n,16µM,x,x
CCOc1ccc(C(=O)Nc2ccc3oc(-c4cccc5ccccc45)nc3c2)cc1,x,x,10µM,n
O=C(NC1CCCCCC1)c1ccc(N2CCCC2=O)cc1,n,u,u,u
O=C(Nc1ccc2c(c1)nc1n2CCOC1)c1ccco1,n,n,u,7.9µM
CCc1ccc(-c2nc(CN3CCCC(C(=O)N4CCN(c5cc(Cl)ccc5C)CC4)C3)c(C)o2)cc1 (stereo unspecified),x,x,u,13µM
COc1ccc(Nc2c3c(nc4ccc(NC(=O)/C=C/c5cc(OC)c(OC)c(OC)c5)cc24)CCCC3)cc1OC,x,x,10µM,13µM
COc1cccc(NC(=O)c2cnn(-c3ccccc3)c2-n2cccc2)c1,x,x,n,n
Oc1ccc(Br)cc1-c1ccn[nH]1,n,n,x,x
Cc1c(C(=O)N2CCCCC2)sc(N)c1C#N,n,12.6µM,n,n
Fc1ccccc1Nc1nc2c(s1)CCc1ccccc1-2,u,22µM,x,x
COc1cc2ccccc2cc1C(=O)Nc1ccc2oc(-c3ccc(Cl)cc3)nc2c1,x,x,7.9µM,n
O=C1CN(C(=O)c2ccc(S(=O)(=O)N3CCCCC3)cc2)C(c2ccc(F)cc2)c2cc(Br)ccc2N1 (stereo unspecified),x,x,n,n
NS(=O)(=O)c1ccc(CCNC(=O)CCn2c(=O)c3cccn3c3cccnc32)cc1,x,x,n,n
Cc1ccc(OCC(=O)NCC(=O)n2nc(C)cc2C)cc1,n,n,x,x
O=C(Cc1cc(=O)[nH]c(=O)[nH]1)NCC1CCCO1 (stereo unspecified),n,n,20µM,n
COc1ccc(CCC(=O)Nc2ccc(C)c([N+](=O)[O-])c2)cc1,n,13µM,x,x
COCCNC(=O)c1ccc2c(c1)ncn2-c1ccc(F)c(F)c1,n,2.5µM,n,n
CCN(CC)C(=O)c1sc(NC(=O)c2ccc(OC)c([N+](=O)[O-])c2)c(C#N)c1C,n,18µM,n,x
O=C(Nc1ccc(NC(=O)C2CC2)nc1)c1ccccn1,n,x,6.3µM,13µM
CC(NC(=O)CN1C(=O)c2cccnc2Oc2ccc(Cl)cc21)c1ccccc1 (stereo unspecified),x,x,x,n
CCOC(=O)/C(=C/C=C1\Sc2ccccc2N1CC)C(C)=O,n,28µM,x,x
Oc1ccc2ccccc2c1/C=C\c1ccc2c(Br)cc(Br)c(O)c2n1,n[11.4 µM],n,u,n[9.22 µM]
CCC(C)c1ccc(O[C@@H]2O[C@H](CO)[C@@H](O)[C@H](O)[C@H]2NC(C)=O)cc1 (stereo partly specified),x,n,x,x
COc1cccc2sc(Nc3nnc(-c4ccccc4Cl)o3)nc12,n,n,12.6µM,u
SMILES,ALOX12 inhib,HPGD inh,p53ts 39C tox,p53ts 32C tox
Cc1c(C(=O)N2CCCCC2)sc(NC(=O)c2ccco2)c1C#N,n,15.8µM,n,n
Cc1ccc(N2CS(=O)(=O)/C(=C/N(C)C)C2=O)cc1,n,n,x,x
S=c1[nH]nc(C2CCCCC2)n1/N=C/c1ccc(Br)s1,n,5µM,x,x
CC(C)c1ccc(-c2nnc(N)s2)cc1,n,35.5µM,x,x
Cc1ccccc1NC(=O)Cn1cccc1,n,32µM,n,n
CCOC(=O)c1c(C)oc2ccc(N(C(=O)Oc3ccccc3)S(=O)(=O)c3ccc(CC)cc3)cc12,x,x,n,n
S=C(NCCc1ccccc1)Nc1ccccn1,u,n,x,x
O=C(Cn1ncc2c3ccccc3n(Cc3ccccc3)c2c1=O)NCCc1ccc(Cl)cc1,x,x,13µM,n
c1cc(Nc2ncnc3sccc23)cc(-c2nnc3n2CCCCC3)c1,n,22µM,n,n
Cc1ccccc1NC(=O)CSCC(=O)Nc1ccccc1C,u,18µM,x,x
CCOc1ccccc1-c1nn2c(Cc3ccccc3)nnc2s1,n,u,n,n
COc1ccc(CC(=O)NCc2cccs2)cc1,n,n,n,n
CCc1ccc(-n2c(SCc3ccccc3C)nc3[nH]ncc3c2=O)cc1,x,x,25µM,u
CN(C)c1ccc(-c2nc(NC3CCNCC3)c3ccccc3n2)cc1,n,n,10µM,u
CSC1=NSC2=NC(=O)/C(=C\c3coc4ccccc4c3=O)C(=N)N12,n,31.6µM,x,x
CCCCc1ccc(NC(=S)NCc2cccs2)cc1,u,n,x,x
CC(C)C(CC(=O)NCc1ccco1)c1ccco1 (stereo unspecified),n,14µM,x,x
CN(C)CCCNc1ncnc2nc[nH]c12,n[11.4 µM],n,n[9.22 µM],n[9.22 µM]
CC(C)CC1NC(=O)C(CCCN)NC(=O)C(C(C)C)NC(=O)C2CCCN2C(=O)C(Cc2ccccc2)NC(=O)C(CC(C)C)NC(=O)C(CCCN)NC(=O)C(C(C)C)NC(=O)C2CCCN2C(=O)C(Cc2ccccc2)NC1=O (stereo unspecified),n,n,5µM,n
CCCc1nnc(SCc2ccc(OC)cc2)n1N,n,17.8µM,n,n
CN(Cc1cccs1)S(=O)(=O)c1cccs1,n,28µM,n,n
CCCCC(=O)Nc1ccc(C(=O)N2CCCC(C(=O)OCC)C2)cc1 (stereo unspecified),n,14µM,n,n
COC(=O)c1ccccc1NC(=O)c1nc(S(=O)(=O)Cc2ccccc2F)ncc1Cl,x,x,n,n
Cc1cc(C(=O)CN2C(=O)NC(C)(c3ccccc3)C2=O)c(C)n1CC1CCCO1 (stereo unspecified),n,n,x,x
COc1ccc(C(C)=O)c(O)c1,n,18µM,n,n
SMILES,ALOX12 inhib,HPGD inh,p53ts 39C tox,p53ts 32C tox
O=C(CSCC(=O)NCc1ccco1)NCc1ccco1,n,n,n,n
CCOc1ccccc1Nc1ncnc2c1cnn2-c1ccccc1,n,n,n,n
CC(C)c1cc(C(=O)Nc2cc(Cl)ccc2O)no1,n,5.6µM,u,n
COc1cccc(N=Nc2c(=O)[nH]n3c(=O)cc(C)[nH]c23)c1,n,14µM,x,x
Clc1ccc(Cc2nn3c(Cn4nnc5ccccc54)nnc3s2)cc1,n,22µM,n,n
CCOC(=O)c1c(C)c(C(=O)NCCOC)c(C)n1CC,n,8.9µM,n,n
CCOC(=O)CSc1nc2c(c(=O)n1-c1ccc(OCC)cc1)SCC2,n,n,n,n
COc1ccc(-c2cc(C(=O)NCCc3ccc(OC)c(OC)c3)c3ccccc3n2)cc1,x,x,n,u
Cc1cc(C)cc(-n2c(C)cc(C(=S)N3CCOCC3)c2C)c1,n,3.98µM,x,x
N#Cc1c(C(F)(F)F)cc(-c2ccc(Cl)c(Cl)c2)nc1SCCN1CCOCC1,n,25µM,x,x
CS(=O)(=O)N1CCC2(CCN(C(=O)Nc3cccc(F)c3)CC2)CC1,n,n,n,n
Cc1ccc2nc(NC(=O)CSc3nccn3Cc3ccc(Cl)cc3)sc2c1,x,x,u,n
Cc1nc(-c2ccc(Cl)cc2)sc1CCNC(=O)C(=O)Nc1ccc2c(c1)OCO2,x,x,n,n
O=C(CSCc1ccc(Cl)cc1)c1ccco1,n,22.4µM,n,n
CCN(CCCNC(=O)c1cc(Nc2ccccc2OC)nc2ccccc12)c1cccc(C)c1,x,x,n,n
COC(=O)[C@@H](NC(=O)O[C@H]1C(=O)c2cc(OC)ccc2O[C@@H]1c1ccc(OC)c(Br)c1)C(C)C,x,n,x,x
